Data published in article PMC7862700, “An all-to-all approach to the identification of sequence-specific readers for epigenetic DNA modifications on cytosine”.

Experiments:
Assay in all cases: DAPPL (digital affinity profiling via proximity ligation, sequencing); 10 mM Tris-HCl pH 7.5, 50 mM NaCl, 1 mM DTT, 4% glycerol, room temperature, 30 min; GST-TFs on glutathione beads, 16-mer random dsDNA library, 0.1% formaldehyde crosslink after washing; high values mean tight binding
[1] = molecular target: T1, FEV (Homo sapiens, UniProt Q99581 1-238); settings: protein: recombinant; tags: N-terminal GST; dsDNA, one strand shown
T1 sequence: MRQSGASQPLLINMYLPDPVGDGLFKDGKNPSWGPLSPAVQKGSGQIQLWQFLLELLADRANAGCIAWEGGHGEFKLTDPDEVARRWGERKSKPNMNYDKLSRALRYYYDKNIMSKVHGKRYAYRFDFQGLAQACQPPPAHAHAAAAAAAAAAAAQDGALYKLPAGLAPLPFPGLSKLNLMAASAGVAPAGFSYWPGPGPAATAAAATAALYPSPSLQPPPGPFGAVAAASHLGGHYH
How it was run: (§1)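 A tag-only sample was pooled with DNA-barcoded human transcription factors that had been expressed in yeast as GST fusions and captured on glutathione beads. The pools were incubated for 30 min at room temperature with 200 nmole of a random double-stranded 16-mer DNA library in Tris/NaCl/DTT/glycerol buffer, then washed, crosslinked with 0.1% formaldehyde, proximity-ligated (BsaI/T4 ligase, 1 h, 37 °C), PCR-amplified and sequenced on an Illumina NextSeq500. Binding signal is each hexamer's read frequency for a factor divided by its frequency for the tag-only sample.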

[2] = molecular target: ETV5 (Homo sapiens, UniProt P41161 1-510); settings: protein: recombinant; tags: N-terminal GST; dsDNA, one strand shown
How it was run: as §1

[3] = molecular target: HSF1 (Homo sapiens, UniProt Q00613 1-529); settings: protein: recombinant; tags: N-terminal GST; chain copies: 3; dsDNA, one strand shown
How it was run: as §1

[4] = molecular target: T2, SPIC (Homo sapiens, UniProt Q8N5J4 1-248); settings: protein: recombinant; tags: N-terminal GST; dsDNA, one strand shown
T2 sequence: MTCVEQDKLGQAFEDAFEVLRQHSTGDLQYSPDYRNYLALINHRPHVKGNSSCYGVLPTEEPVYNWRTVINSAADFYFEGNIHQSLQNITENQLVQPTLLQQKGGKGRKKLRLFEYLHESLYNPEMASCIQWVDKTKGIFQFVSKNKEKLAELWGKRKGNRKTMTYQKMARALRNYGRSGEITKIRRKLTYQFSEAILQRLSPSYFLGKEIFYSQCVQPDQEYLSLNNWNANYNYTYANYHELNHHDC
How it was run: as §1

[5] = molecular target: ELF4 (Homo sapiens, UniProt Q99607 1-663); settings: protein: recombinant; tags: N-terminal GST; dsDNA, one strand shown
How it was run: as §1

[6] = molecular target: T3, ELK4 (Homo sapiens, UniProt P28324-2 1-405); settings: protein: recombinant; tags: N-terminal GST; dsDNA, one strand shown
T3 sequence: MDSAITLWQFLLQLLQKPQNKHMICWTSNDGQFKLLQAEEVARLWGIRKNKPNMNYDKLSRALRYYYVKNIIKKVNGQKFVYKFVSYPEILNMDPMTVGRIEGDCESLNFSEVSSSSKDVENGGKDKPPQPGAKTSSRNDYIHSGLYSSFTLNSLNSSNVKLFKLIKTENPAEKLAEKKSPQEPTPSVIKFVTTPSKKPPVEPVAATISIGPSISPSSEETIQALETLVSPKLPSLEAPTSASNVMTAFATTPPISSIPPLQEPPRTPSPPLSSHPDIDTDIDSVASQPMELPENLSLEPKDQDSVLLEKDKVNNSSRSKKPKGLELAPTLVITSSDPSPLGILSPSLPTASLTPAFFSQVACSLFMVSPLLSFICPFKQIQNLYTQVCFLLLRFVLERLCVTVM
How it was run: as §1

[7] = molecular target: T4, ETV2 (Homo sapiens, UniProt O00321 1-342); settings: protein: recombinant; tags: N-terminal GST; dsDNA, one strand shown
T4 sequence: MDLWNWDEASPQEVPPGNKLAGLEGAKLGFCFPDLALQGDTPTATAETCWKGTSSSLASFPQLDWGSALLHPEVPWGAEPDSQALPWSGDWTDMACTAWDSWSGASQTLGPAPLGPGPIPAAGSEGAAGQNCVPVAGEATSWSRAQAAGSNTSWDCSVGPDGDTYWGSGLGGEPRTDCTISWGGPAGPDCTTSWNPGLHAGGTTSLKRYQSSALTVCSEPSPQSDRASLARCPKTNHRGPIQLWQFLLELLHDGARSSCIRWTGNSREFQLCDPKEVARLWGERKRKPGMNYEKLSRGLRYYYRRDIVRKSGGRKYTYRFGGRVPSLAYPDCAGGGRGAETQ
How it was run: as §1

[8] = molecular target: T5, ELF3 (Homo sapiens, UniProt P78545 1-371); settings: protein: recombinant; tags: N-terminal GST; dsDNA, one strand shown
T5 sequence: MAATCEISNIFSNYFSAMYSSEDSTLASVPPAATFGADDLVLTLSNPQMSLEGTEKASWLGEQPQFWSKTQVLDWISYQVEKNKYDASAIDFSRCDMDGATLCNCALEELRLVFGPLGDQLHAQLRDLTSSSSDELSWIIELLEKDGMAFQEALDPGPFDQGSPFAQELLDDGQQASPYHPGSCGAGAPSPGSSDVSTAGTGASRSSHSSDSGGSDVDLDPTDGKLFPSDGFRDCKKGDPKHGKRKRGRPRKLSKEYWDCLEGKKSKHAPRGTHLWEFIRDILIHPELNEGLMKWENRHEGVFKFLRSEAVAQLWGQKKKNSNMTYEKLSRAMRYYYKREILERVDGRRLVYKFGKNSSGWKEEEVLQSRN
How it was run: as §1

[9] = molecular target: ETV1 (Homo sapiens, UniProt P50549 1-477); settings: protein: recombinant; tags: N-terminal GST; dsDNA, one strand shown
How it was run: as §1

Sequence of ETV1 (P50549 whole entry): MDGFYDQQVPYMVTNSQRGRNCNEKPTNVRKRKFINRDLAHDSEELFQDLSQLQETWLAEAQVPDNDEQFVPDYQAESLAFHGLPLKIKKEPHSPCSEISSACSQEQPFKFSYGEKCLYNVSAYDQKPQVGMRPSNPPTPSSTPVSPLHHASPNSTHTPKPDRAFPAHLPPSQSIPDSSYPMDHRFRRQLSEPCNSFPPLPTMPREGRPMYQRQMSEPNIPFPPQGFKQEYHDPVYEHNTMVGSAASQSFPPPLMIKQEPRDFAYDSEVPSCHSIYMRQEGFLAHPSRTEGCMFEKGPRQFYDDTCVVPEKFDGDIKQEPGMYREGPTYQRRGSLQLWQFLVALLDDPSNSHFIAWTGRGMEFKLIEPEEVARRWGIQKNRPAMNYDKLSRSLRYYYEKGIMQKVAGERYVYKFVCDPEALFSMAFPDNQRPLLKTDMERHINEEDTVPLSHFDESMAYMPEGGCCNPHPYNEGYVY
Sequence of ELF4 (Q99607 whole entry): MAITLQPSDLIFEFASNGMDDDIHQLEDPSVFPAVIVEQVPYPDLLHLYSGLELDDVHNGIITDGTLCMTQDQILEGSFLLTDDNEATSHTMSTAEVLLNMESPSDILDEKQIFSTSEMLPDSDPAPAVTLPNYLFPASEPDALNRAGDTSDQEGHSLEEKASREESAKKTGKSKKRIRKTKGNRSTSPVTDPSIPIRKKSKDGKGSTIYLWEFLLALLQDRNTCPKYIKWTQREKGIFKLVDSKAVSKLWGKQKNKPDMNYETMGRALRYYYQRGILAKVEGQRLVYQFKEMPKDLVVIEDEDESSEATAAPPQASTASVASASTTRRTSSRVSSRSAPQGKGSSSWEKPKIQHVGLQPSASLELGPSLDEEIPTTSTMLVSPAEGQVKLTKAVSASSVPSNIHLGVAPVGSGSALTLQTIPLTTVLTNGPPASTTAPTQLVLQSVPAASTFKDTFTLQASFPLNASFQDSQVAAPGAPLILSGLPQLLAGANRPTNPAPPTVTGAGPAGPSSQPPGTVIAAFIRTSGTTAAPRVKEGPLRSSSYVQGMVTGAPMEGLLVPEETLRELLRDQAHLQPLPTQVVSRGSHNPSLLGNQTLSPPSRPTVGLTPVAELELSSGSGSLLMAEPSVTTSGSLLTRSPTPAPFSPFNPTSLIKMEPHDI
Sequence of ETV5 (P41161 whole entry): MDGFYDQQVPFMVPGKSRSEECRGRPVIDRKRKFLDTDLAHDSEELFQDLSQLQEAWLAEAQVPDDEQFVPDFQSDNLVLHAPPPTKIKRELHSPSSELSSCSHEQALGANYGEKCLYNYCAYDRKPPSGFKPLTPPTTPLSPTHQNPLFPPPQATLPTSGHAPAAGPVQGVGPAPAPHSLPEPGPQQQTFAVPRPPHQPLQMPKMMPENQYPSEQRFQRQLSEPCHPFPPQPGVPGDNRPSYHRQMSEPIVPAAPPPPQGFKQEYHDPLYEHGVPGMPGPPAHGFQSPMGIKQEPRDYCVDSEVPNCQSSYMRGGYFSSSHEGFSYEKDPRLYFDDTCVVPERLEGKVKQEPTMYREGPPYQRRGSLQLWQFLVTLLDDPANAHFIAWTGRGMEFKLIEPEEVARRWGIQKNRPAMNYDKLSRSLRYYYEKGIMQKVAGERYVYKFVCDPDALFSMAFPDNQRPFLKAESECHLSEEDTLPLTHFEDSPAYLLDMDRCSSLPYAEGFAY
Sequence of HSF1 (Q00613 whole entry): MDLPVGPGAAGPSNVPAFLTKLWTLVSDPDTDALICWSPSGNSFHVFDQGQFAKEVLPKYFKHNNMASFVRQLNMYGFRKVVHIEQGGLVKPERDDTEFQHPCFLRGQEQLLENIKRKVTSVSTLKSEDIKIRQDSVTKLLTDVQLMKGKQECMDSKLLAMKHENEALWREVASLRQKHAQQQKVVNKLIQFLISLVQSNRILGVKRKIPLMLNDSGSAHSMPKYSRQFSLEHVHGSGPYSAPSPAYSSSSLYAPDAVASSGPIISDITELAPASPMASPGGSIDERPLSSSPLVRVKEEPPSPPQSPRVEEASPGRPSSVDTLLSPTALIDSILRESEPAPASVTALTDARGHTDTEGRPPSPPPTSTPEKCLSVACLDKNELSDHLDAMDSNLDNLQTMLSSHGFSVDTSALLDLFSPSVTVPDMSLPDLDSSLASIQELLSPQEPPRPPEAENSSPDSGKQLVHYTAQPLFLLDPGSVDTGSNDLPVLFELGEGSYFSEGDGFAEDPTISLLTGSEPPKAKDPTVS

Sequence: GTTTGA
- binding signal [1]: 1.13 fold enrichment (6-mer frequency, TF over GST control)
- binding signal [2]: 1.19 fold enrichment (6-mer frequency, TF over GST control)
- binding signal [3]: 1.03 fold enrichment (6-mer frequency, TF over GST control)
- binding signal [4]: 1.25 fold enrichment (6-mer frequency, TF over GST control)
- binding signal [5]: 1.13 fold enrichment (6-mer frequency, TF over GST control)
- binding signal [6]: 1.28 fold enrichment (6-mer frequency, TF over GST control)
- binding signal [7]: 1.22 fold enrichment (6-mer frequency, TF over GST control)
- binding signal [8]: 1.15 fold enrichment (6-mer frequency, TF over GST control)
- binding signal [9]: 1.2 fold enrichment (6-mer frequency, TF over GST control)
